In experiment [1] the target is Lysosomal acid glucosylceramidase (Homo sapiens) (UniProt P04062). Description: Glucocerebrosidase-p2 (AID 348; in the data active means potency below about 10 µM; further: potency means the concentration at half of the fitted maximal effect). The following applies: purified GBA, blue fluorogenic substrate, 40 min. Put shortly: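 Normal human glucocerebrosidase (0.2 nM) with blue fluorogenic substrate (80 uM final) in citrate/phosphate pH 5.9 with 10mM sodium taurocholate, 0.01% tween-20; 40 min RT, NaOH/glycine stop; fluorescence Ex 365/Em 440; AC50 from a titration from 0.6 nM upwards.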
Sequence of Lysosomal acid glucosylceramidase (Homo sapiens) (P04062 whole entry, looked up): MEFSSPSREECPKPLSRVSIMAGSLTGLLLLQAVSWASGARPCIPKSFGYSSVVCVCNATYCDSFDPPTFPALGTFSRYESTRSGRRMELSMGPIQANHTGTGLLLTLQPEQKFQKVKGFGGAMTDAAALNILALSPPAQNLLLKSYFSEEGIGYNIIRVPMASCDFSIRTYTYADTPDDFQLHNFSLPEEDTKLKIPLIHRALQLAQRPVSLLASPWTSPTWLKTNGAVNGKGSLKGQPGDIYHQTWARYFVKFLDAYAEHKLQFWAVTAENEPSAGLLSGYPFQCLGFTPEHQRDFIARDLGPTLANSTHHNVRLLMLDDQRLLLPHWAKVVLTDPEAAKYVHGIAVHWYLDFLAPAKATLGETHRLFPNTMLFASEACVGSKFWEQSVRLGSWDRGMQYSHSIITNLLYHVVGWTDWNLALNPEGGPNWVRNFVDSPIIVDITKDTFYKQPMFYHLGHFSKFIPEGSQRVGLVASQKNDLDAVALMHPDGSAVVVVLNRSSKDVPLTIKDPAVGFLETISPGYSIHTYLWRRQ

Experiment [2] is described as follows: AP1 Signaling Pathway (AID 357; active means well fitted curve in either direction with a large enough effect, not every such curve was filed as active;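 further: ME-180 reporter cells stimulated with EGF at its EC50 level; on the % scale 0 is the no-effect control and ±100 the full control effect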). The following applies: ME-180 AP-1-bla reporter, EGF-induced, beta-lactamase ratio, 5 h; at 7.69 µM (top of the series) unless noted. The method in brief:
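Modulation of EGF-driven AP-1 transcription was assessed with a beta-lactamase reporter in ME-180 cells. Compound and EC50 EGF were co-incubated 5 hours at 37 °C before 2.5-hour CCF4 loading at room temperature and dual-emission reading.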

In experiment [3] the target is Cytochrome P450 1A2 (Homo sapiens) (UniProt P05177). Description: p450-cyp1a2 (AID 410; calls by dose curve; further: potency means the concentration at half of the fitted maximal effect). Particulars: recombinant CYP1A2, luciferin-ME demethylation, luminescence; series mostly up to 57 µM. Put shortly:
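20nM CYP1A2, 100uM Luciferin-ME (=Km), 100mM KPO4; cpd 10 min RT; +NADPH regen, 60 min RT; stop/detect 20 min; luminescence. Normalized to furafylline 57 uM = full inhibition.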

The nature of experiment [4]: NFAT Signaling Pathway (AID 444; active means well fitted curve in either direction with a large enough effect, not every such curve was filed as active;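 further: carbachol stimulus at about its EC50 of 1 µM final; on the % scale 0 is the no-effect control and ±100 the full control effect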). The following applies: Jurkat NFAT-bla M1, carbachol, beta-lactamase ratio, 5 h; at 7.69 µM (top of the series) unless noted. Put shortly: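 Jurkat cells with NFAT-driven β-lactamase reporter and co-expressed M1 receptor, stimulated with carbachol (final 1 uM, ~EC50), compound titration, 5 h at 37 °C. CCF4 loaded 1 h at RT; 460/530 nm ratio gave %activity and AC50.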

Experiment [5] is described as follows: Stat Signaling Pathway (AID 446; active means well fitted curve in either direction with a large enough effect, not every such curve was filed as active;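 further: ME-180 cervical cancer cells given 40 pM IL-6 alongside compound; SIE-controlled beta-lactamase reporter measured as 460/530 nm FRET emission ratio; on the % scale 0 is the no-effect control and ±100 the full control effect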). Particulars: ME-180 SIE beta-lactamase reporter, IL-6 stimulated, 5 h; at 7.69 µM (top of the series) unless noted. Put shortly: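 Emission at 460 and 530 nm (excitation 405 nm) reports SIE-controlled beta-lactamase in ME-180 cells. Cells received compound with 40 pM IL-6 for 5 hrs at 37 C; data scaled between 300 pM IL-6 and 125 nM JAK-inhibitor controls.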

In experiment [6] the target is Glucocorticoid receptor (Homo sapiens) (UniProt P04150). The experiment can be described thus: GR-GFP Redistribution (AID 450;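 active means compounds whose dose series gives a full or clear partial fitted curve of increased nuclear translocation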; further: potency means the concentration at half of the fitted maximal effect). The following applies: U2OS GR-GFP nuclear translocation, laser cytometry, 2 h.
Sequence of Glucocorticoid receptor (Homo sapiens) (P04150 whole entry, looked up, the tested form may be a part): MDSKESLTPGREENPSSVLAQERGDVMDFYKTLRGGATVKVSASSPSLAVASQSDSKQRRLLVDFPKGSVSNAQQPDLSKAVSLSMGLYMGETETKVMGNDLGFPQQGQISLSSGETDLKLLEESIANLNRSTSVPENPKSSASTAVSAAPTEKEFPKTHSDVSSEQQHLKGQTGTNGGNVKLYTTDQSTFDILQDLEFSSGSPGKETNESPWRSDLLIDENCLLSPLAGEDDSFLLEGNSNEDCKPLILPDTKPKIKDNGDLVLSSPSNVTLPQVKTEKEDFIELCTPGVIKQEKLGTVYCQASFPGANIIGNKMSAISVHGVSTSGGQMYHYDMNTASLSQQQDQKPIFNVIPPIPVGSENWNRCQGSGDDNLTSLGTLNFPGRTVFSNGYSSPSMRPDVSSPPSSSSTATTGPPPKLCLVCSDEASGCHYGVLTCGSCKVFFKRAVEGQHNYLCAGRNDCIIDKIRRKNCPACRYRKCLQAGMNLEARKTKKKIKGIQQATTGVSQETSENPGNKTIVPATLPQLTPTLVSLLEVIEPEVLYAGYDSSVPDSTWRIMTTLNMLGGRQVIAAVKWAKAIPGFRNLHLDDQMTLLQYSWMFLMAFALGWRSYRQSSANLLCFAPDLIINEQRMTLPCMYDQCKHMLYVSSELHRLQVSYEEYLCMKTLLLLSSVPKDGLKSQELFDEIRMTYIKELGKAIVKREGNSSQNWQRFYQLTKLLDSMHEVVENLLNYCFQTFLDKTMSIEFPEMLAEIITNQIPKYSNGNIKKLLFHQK
The target is the same in experiment [7]. The experiment can be described thus: GR-EFC Redistribution (AID 451; calls by dose curve; further: potency means the concentration at half of the fitted maximal effect). Particulars: CHO-K1 GR-EFC translocation, beta-gal luminescence, 2 h. Put shortly: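 CHO-K1 cells expressing nuclear EA and GR-ED fragments of b-gal; compounds titrated up to 46 uM final, 2 h at 37 C. GR nuclear translocation read as complemented b-gal luminescence after 1 h RT detection.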

Experiment [8] has as its target 3',5'-cyclic-AMP phosphodiesterase 4B (Homo sapiens) (UniProt Q07343). The experiment can be described thus: qHTS Assay for Inhibitors of PDE-IV (AID 607; active means well fitted activation curve with a large enough effect in the main read-out, with a control signal flat, not every such curve was filed as active; further: % of control where 0% means no effect). Particulars: HEK293 ACTOne CNG channel cells, membrane potential fluorescence; series mostly up to 22.9 µM. The method in brief: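 The readout is membrane depolarisation from a cAMP-sensing CNG channel, detected with a potential dye at ex 535/em 590. Cells were HEK293-derived (endogenous PDE-IV) at 1000 cells/well, titrated up to 22.9 uM final.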

The target of experiment [9] is Cytochrome P450 3A4 (Homo sapiens) (UniProt P08684). The experiment can be described thus: qHTS Assay for Inhibitors and Substrates of Cytochrome P450 3A4 (AID 884). Further: potency means the concentration at half of the fitted maximal effect; nearly all actives have a fitted effect of over 50% in size. The following applies: recombinant CYP3A4, Luciferin-PPXE luminescence; series mostly up to 57.1 µM. Put shortly: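 Luminescent readout of luciferin produced by CYP3A4 (20 nM) dealkylation of Luciferin-PPXE, 25 uM (its KM). NADPH-driven reaction ran 60 min at RT after 10 min compound preincubation; data scaled to 57 uM ketoconazole as 100% inhibition.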
Sequence of Cytochrome P450 3A4 (Homo sapiens) (P08684 whole entry, looked up): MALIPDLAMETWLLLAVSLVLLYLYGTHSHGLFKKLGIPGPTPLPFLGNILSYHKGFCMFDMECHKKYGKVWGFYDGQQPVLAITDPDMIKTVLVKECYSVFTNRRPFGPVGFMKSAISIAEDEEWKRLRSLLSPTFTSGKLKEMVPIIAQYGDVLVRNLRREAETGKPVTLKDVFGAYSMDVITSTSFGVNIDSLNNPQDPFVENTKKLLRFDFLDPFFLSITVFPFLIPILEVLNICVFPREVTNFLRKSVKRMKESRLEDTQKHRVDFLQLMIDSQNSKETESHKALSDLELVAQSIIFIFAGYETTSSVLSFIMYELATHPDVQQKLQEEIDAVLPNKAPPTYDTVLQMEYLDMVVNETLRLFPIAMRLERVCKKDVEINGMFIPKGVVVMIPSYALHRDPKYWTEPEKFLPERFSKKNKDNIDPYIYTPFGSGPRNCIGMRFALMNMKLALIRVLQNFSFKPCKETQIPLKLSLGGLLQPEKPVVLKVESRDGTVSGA
Background: qHTS replaces the single test concentration by a dilution series.

Experiment [10] shares this target. The experiment can be described thus: qHTS Assay for Activators of Cytochrome P450 3A4 (AID 885). Further: nearly all actives have a fitted effect of over 65% in size. The following applies: recombinant CYP3A4, Luciferin-PPXE luminescence, 60 min; series mostly up to 57.1 µM. Put shortly: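 Activators are scored by enhanced luminescence from CYP3A4 conversion of luciferin-PPXE (25uM, equal to KM) to luciferin, after 60 min at RT with an NADPH-regenerating system.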

Experiment [11] concerns the target Cytochrome P450 2D6 (Homo sapiens) (UniProt P10635). The experiment can be described thus: qHTS Assay for Inhibitors and Substrates of Cytochrome P450 2D6 (AID 891). Further: potency means the concentration at half of the fitted maximal effect; nearly all actives have a fitted effect of over 60% in size. Particulars: recombinant CYP2D6, luciferin-ME EGE luminescence; series mostly up to 57.1 µM. Put shortly:
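Luminescent read-out of luciferin formed by 5 nM human CYP2D6 demethylating 30 uM Luciferin-ME EGE (Km level) over 60 min at room temperature after NADPH regeneration addition. Data normalized to full inhibition by 1.43 uM quinidine.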

The target in experiment [12] is Cytochrome P450 2C19 (Homo sapiens) (UniProt P33261). The experiment can be described thus: qHTS Assay for Inhibitors and Substrates of Cytochrome P450 2C19 (AID 899). Further: potency means the concentration at half of the fitted maximal effect; nearly all actives have a fitted effect of over 60% in size. Particulars: recombinant CYP2C19, luciferin-H EGE luminescence; series mostly up to 57.1 µM. The method in brief:
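5 nM human CYP2C19 with 10uM Luciferin-H EGE (at KM) in 50mM KPO4, compound preincubated 10 min at 37C, then NADPH regeneration for 60 min at 37C. Luciferin read by luminescence after detection reagent; normalized to 57uM ketoconazole as full inhibition.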

Experiment [13] in a line: qHTS Assay for Identification of Small Molecule Agonists for Hypoxia Response Element Signaling Pathway (AID 914; active means well fitted activation curve with a large enough effect in the signal ratio, with a control signal flat, not every such curve was filed as active; the % refers to the signal ratio; further: % of control where 0% means no effect). Particulars: ME-180 (cervical carcinoma) HRE-bla reporter, beta-lactamase ratio, CoCl2, 17 h; activation: stronger effect = higher value. The method in brief: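 Reporter activity (beta-lactamase, CCF4 460nm/530nm ratio) in HRE-bla ME-180 cells is recorded after 17 h compound exposure with EC50 CoCl2 at 37 degrees Celsius. AC50 values come from titration data.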

The target of experiment [14] is Dual specificity protein kinase CLK4 (Homo sapiens) (UniProt Q9HAZ1). Description: qHTS Assay for Inhibitors of CDC-like Kinase 4 (Kinase-Glo Assay) (AID 1770). Further: nearly all actives have a fitted effect of over 65% in size. Further: potency means the concentration at half of the fitted maximal effect. The following applies: recombinant Clk4, Kinase-Glo ATP depletion luminescence; series mostly up to 66.7 µM. Put shortly: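 Recombinant human Clk4 (25 nM) phosphorylated RS repeat peptide (100 uM) with 1 uM ATP in Tris pH 7.5/MgCl2/EGTA/DTT/Triton buffer for 4.5 h at room temperature. Residual ATP was quantified by Kinase-Glo luciferase luminescence.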
Sequence of Dual specificity protein kinase CLK4 (Homo sapiens) (Q9HAZ1 whole entry, looked up): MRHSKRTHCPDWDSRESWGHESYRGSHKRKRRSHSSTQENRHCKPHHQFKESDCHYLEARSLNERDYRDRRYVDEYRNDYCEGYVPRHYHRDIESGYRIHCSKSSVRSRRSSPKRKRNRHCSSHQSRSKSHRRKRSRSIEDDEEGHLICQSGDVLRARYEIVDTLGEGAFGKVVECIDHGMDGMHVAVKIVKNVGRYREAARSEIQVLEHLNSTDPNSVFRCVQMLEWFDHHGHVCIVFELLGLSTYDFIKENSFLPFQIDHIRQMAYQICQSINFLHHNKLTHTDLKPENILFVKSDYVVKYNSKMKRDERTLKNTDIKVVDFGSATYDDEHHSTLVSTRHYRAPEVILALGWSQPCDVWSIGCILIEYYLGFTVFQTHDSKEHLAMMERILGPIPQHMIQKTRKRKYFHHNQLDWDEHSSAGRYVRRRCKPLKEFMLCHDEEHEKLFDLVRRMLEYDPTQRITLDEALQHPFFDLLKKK

Experiment [15] shares this target. Description: qHTS Assay for Inhibitors of CDC-like Kinase 4 (ADP-Glo Assay) (AID 1771). Further: nearly all actives have a fitted effect of over 70% in size. Further: potency means the concentration at half of the fitted maximal effect. Particulars: recombinant CLK4, ADP-Glo luminescence; series mostly up to 80 µM. Put shortly:
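25 nM Clk4, 100 uM RS peptide, 1 uM ATP (final); 2 mM MgCl2, 0.5 mM EGTA, 2.5 mM DTT, 0.01% Triton X-100; 1 hr RT. ADP-Glo readout: ATP depletion 45 min, conversion/luciferase 30 min, luminescence.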

The target of experiment [16] is Ubiquitin carboxyl-terminal hydrolase 1 (Homo sapiens) (UniProt O94782). Description: Inhibitors of USP1/UAF1: Pilot qHTS (AID 504865).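 Further: rhodamine fluorescence freed from ubiquitin-rhodamine substrate followed over time; top concentration of the series differs between compounds; on the % scale 0 is the no-effect control and ±100 the full control effect; nearly all actives have a fitted effect of over 35% in size.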 The following applies: purified USP1/UAF1, Ub-rhodamine cleavage fluorescence; series mostly up to 54.9 µM. The method in brief: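 USP1/UAF1 complex (1nM) preincubated with compound 15 min at room temperature, then Ub-Rho substrate (150nM final) added. Fluorescence read kinetically at 480/540 nm, 6 reads every 60 seconds. Buffer: 50mM HEPES pH 7.8, 0.5mM EDTA, 0.1 mg/ml BSA, 1mM TCEP, 0.01% Tween-20.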
Sequence of Ubiquitin carboxyl-terminal hydrolase 1 (Homo sapiens) (O94782 whole entry, looked up): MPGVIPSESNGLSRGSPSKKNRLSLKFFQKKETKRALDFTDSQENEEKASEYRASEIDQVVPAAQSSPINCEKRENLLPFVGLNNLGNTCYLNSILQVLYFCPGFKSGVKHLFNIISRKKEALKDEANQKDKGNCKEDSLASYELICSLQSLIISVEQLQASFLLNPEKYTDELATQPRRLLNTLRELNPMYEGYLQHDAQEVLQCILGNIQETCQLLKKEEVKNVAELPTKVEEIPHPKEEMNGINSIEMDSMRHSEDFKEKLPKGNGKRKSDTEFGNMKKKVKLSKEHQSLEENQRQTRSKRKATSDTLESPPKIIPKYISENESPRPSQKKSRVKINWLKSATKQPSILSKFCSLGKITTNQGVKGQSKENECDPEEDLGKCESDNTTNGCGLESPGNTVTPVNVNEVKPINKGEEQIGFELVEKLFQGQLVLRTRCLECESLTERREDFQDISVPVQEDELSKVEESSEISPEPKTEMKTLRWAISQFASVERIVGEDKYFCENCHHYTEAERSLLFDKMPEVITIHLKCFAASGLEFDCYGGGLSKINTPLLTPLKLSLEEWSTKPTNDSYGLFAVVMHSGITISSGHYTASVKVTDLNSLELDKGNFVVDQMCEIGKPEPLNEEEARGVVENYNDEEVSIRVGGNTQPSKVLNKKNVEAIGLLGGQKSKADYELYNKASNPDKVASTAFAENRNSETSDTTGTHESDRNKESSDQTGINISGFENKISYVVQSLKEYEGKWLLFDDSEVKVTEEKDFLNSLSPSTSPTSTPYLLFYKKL

The nature of experiment [17]: Primary qHTS for small molecule stabilizers of the endoplasmic reticulum resident proteome: Secreted ER Calcium Modulated Protein (SERCaMP) assay (AID 1508630). Further: on the % scale 0 is the no-effect control and ±100 the full control effect. Particulars: SH-SY5Y GLuc-SERCaMP (Gaussia luciferase released on ER calcium loss) secretion, thapsigargin, luminescence; series mostly up to 38.4 µM. The method in brief: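 The SH-SY5Y reporter protocol was run at 3 concentrations up to 38.3 uM (primary) or 11 concentrations (follow-up): 16 h compound, 100 nM thapsigargin for 4 h, then extracellular luciferase luminescence.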

Experiment [18] concerns the target Mitogen-activated protein kinase 10 (Mus musculus) (UniProt Q61831). The experiment can be described thus: JNK3 AlphaScreen Assay (AID 530; active means well fitted curve in either direction with a large enough effect, not every such curve was filed as active). The following applies: JNK3 lysate, c-Jun phosphorylation; series mostly up to 57.1 µM. The method in brief: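 HepG2 lysate (IL-1b/TNFa pre-activated) + biotin-GST-cJun 1-79 + anti-pSer73 cJun; cpd titration, 15 min RT; ATP 10 uM start; Tris pH 7.6, MgCl2, DTT, vanadate; beads in EDTA buffer; AlphaScreen.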

Values without a mark were called inactive. Results filed as inconclusive are left out. Active and inactive are the calls of the source. Unless noted, the call rests on the fitted dose curve; in most records, active means well fitted curve in the direction sought with a large enough effect; inconclusive means small, poorly fitted or top-dose-only effect, or another doubt; inactive means no such curve, though single readings can be large; an effect the other way counts as inactive or inconclusive.

Sequence of 3',5'-cyclic-AMP phosphodiesterase 4B (Homo sapiens) (Q07343 whole entry, looked up): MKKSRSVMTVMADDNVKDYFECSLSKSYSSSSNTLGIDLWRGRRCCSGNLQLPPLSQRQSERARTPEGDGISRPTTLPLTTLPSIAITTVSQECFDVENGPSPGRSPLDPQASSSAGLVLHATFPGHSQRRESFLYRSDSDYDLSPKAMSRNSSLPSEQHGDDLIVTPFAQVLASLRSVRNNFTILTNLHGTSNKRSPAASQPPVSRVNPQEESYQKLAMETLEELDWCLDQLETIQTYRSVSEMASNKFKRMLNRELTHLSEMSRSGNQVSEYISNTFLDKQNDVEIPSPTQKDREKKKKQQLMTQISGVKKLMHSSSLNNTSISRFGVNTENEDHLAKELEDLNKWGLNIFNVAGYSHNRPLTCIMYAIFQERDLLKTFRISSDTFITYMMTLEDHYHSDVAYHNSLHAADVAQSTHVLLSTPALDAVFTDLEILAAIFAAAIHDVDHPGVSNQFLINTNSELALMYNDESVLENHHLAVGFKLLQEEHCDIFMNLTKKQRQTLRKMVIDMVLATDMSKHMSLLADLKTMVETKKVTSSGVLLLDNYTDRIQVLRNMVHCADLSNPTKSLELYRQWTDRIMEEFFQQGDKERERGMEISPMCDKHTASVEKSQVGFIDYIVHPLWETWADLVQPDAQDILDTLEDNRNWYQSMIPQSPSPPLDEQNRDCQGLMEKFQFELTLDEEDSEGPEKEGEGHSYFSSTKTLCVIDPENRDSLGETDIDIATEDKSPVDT
Sequence of Cytochrome P450 1A2 (Homo sapiens) (P05177 whole entry, looked up): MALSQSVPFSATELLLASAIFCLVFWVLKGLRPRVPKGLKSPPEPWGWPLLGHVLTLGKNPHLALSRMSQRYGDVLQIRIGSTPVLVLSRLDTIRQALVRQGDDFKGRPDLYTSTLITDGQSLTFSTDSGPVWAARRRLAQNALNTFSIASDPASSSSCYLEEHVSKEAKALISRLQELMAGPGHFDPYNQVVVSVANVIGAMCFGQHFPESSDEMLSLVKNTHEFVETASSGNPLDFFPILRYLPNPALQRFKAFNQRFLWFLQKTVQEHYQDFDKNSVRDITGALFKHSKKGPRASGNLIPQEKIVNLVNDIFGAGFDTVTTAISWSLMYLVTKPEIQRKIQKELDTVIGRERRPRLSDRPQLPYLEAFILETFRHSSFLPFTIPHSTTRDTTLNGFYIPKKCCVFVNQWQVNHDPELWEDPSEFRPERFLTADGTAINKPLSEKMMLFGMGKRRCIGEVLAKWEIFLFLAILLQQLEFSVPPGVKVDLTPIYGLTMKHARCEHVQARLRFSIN
Sequence of Cytochrome P450 2C19 (Homo sapiens) (P33261 whole entry, looked up): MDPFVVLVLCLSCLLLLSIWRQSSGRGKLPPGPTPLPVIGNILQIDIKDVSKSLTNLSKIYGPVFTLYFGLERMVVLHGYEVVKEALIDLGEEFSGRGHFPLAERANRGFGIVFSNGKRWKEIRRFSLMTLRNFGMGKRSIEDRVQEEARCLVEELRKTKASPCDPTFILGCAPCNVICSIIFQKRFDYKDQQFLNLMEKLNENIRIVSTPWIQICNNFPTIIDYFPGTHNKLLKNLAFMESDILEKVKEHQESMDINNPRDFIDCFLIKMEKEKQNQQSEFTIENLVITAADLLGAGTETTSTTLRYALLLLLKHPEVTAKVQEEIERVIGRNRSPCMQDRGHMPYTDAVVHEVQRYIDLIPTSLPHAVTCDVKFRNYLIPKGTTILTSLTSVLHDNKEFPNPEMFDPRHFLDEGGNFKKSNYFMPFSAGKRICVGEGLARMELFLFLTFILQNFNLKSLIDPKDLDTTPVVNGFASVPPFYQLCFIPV

As for `COc1ccc2[nH]cc(CCNc3cc(-c4ccccc4C)ncn3)c2c1`, the Potency in experiment [1] was above 11.4 µM; in [3] it was 1 µM (active); in experiment [6], above 46 µM; in [7] it was above 46 µM; in experiment [9], 5.01 µM (active); in experiment [11], 7.94 µM (active). Besides, the Potency is 7.94 µM (active) in [12], 25.1 µM (active) in experiment [14] and 15.8 µM (active) in experiment [15]. Also, the results for the activity change, negative = inhibition in experiment [2] and in experiment [4] were -2.94% and -8.49%, respectively. Moreover, in experiment [5], the activity, negative = inhibition is -6.58%. For the same molecule, the Potency result in experiment [8], in experiment [10] and in experiment [16] was “inactive” each time. For the same molecule, in experiment [13], the activation was -7.71%. The result in [17] was inactive.

For the molecule `COc1cccc(-c2cc(NCc3ccccc3OC)ncn2)c1`, the Potency is above 11.4 µM in experiment [1]; 1.26 µM (active) in [3]; above 46 µM in experiment [6]; above 46 µM in [7]; 7.94 µM (active) in [12]; 15.8 µM (active) in experiment [14]. In addition, the Potency in experiment [15] was 28.2 µM (active). Besides, the figures for the activity change, negative = inhibition in experiment [2] and in experiment [4] were -14.5% and 6.41%, respectively. Also, in [5], the activity, negative = inhibition is -1.37%. Also, the Potency result in experiment [18], in experiment [8], in [10] and in [16] was “inactive” throughout. Moreover, the result in [17] was inactive.

For `COc1cccc(-c2cc(NCc3cnc(C)cn3)ncn2)c1`, the Potency in experiment [1] was above 11.4 µM; in [3] it was 5.01 µM (active); in experiment [6] it was above 46 µM; in [7], above 46 µM; in experiment [14], 17.8 µM (active); in experiment [15] it was 15.8 µM (active). Further, the activity change, negative = inhibition in experiment [2] is 12.1%; in experiment [4], -0.299%. In [5], the activity, negative = inhibition was -1.25%. For the same molecule, the Potency entry in experiment [18], in [8], in experiment [10] and in [16] was “inactive” in each case. Besides, in experiment [17], the result was inactive.

As to `Cc1cnc(CNc2nc(-c3c(C)noc3C)nc3ccccc23)cn1`, the Potency in experiment [1] was above 11.4 µM; in experiment [6] it was above 46 µM; in experiment [7], above 46 µM. Also, the figures for the activity change, negative = inhibition in experiment [2] and in experiment [4] were 9.21% and 15%, respectively. Further, the activity, negative = inhibition in experiment [5] is -4.92%. For the same molecule, the Potency entry in [18], in experiment [14], in experiment [15] and in [16] was “inactive” throughout. In addition, the outcome in experiment [17] was inactive.

`COc1ccc2[nH]cc(CCNc3cc(-c4cccnc4)ncn3)c2c1`: the Potency was above 11.4 µM in [1]; 3.16 µM (active) in experiment [3]; above 46 µM in experiment [6]; above 46 µM in experiment [7]; 3.98 µM (active) in experiment [9]; 14.1 µM (active) in experiment [14]. In addition, in experiment [15], the Potency is 15.8 µM (active). In addition, the activity change, negative = inhibition in experiment [2] is -10.1%; in experiment [4], 15.6%. For the same molecule, in [5], the activity, negative = inhibition was -2.74%. Also, the Potency result in experiment [8] and in experiment [16] was “inactive” each time. Further, the outcome in experiment [17] was inactive.

These data come from PubChem BioAssay (NCATS).
